Inconclusive results are not listed. Calls of active or inactive are those of the source.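 The calls were made as follows, unless noted: active = differentiation response of at least 50%, scaled between solvent and reference control, from cells with both markers; inactive = the rest.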
Tests used:
[1] = yeast TOR pathway RPL19A-GFP modulators, primary screen, cell-based, S. cerevisiae, multiplex flow cytometry (AID 1862; in the data active = percent of DMSO control GFP below about 86%;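 also: lower values mimic rapamycin by blocking the RPL19A rise seen in DMSO cells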); settings: S. cerevisiae RPL19A-GFP strain, flow cytometry fluorescence, 3 h; at 10 µM; stronger effect = lower value
[2] = modulators of MEP2-GFP levels in yeast, primary screen, S. cerevisiae, multiplex flow cytometry (AID 1867;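 active = GFP response, as percent of the DMSO control, above the screen-wide mean plus 3 SD, about 139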;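 also: median GFP channel fluorescence of barcode-gated MEP2-GFP cells measured by flow cytometry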); settings: S. cerevisiae MEP2-GFP strain, 3 h, at 10 µM, stronger effect = higher value, 100% means same as DMSO wells
[3] = modulators of CIT2-GFP expression in yeast, primary screen, S. cerevisiae, GFP fusion, multiplex flow cytometry (AID 1870;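 active = percent response above a set limit, the screen-wide mean plus 3 SD, cut at about 130% in these data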;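 also: barcoded CIT2-GFP strain pooled with four other GFP strains with rapamycin as positive control; median GFP fluorescence per well over plate mean of DMSO wells so 100% = DMSO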); settings: 3 h, at 10 µM, stronger effect = higher value
[4] = modulators of LAP4-GFP expression in yeast, primary screen, S. cerevisiae, multiplex flow cytometry (AID 1873;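 active = GFP signal, as percent of the solvent control, above the screen mean plus 3 SD, about 149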); settings: 3 h, at 10 µM, stronger effect = higher value
[5] = modulators of AGP1-GFP expression in yeast TOR pathway, primary screen, cell-based, multiplex flow cytometry, S. cerevisiae (AID 1887;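 active = GFP signal above the screen-wide mean plus 3 SD, that is over about 124.5% of the solvent control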;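 also: AGP1-GFP fusion strain of S. cerevisiae within a five-strain barcoded multiplex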); settings: 3 h, at 10 µM, stronger effect = higher value
[6] = inhibitors of CD8+ T cell-vesicle binding, pilot screen, LFA-1/ICAM-1 modulator project, MLPCN validation set, flow cytometry (AID 2523;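 active = response below a set limit, under 55% cells CD8-positive and vesicle-bound, and CD8 cells' 90th-percentile brightness under 279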;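 as to vesicle binding response: mean PE anti-B7-1 fluorescence of CD8+ cells relative to row control; 100% = QL9-loaded vesicles with DMSO vehicle in the same plate row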); settings: 2C mouse CD8+ T cells, at 7 µM, stronger effect = lower value; double positive events: measured here: CD8+/vesicle+ event percentage
[7] = target: Integrin beta-1 (Homo sapiens) + Integrin alpha-4 (Homo sapiens) (UniProt P13612+P05556); assay: inhibition of HUTS-21 binding to VLA-4, pilot screen, VLA-4 allosteric modulator project, U937 cells, HUTS-21 mAb, flow cytometry, validation set (AID 2674;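 active = inhibition above 50%, about 3 SD of the validation set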;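 also: antibody binding induced by the VLA-4 ligand LDV present at three times its Kd; 0% = LDV ligand with antibody and no compound and 100% = antibody without LDV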); settings: HUTS-21 LIBS mAb binding, at 6.7 µM, stronger effect = higher value, binding induced by LDV ligand
[8] = superoxide lowering in aged yeast cells, pilot screen, validation compound set (AID 2706;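 active = superoxide response below 65% of plate, a cut near 3 SD across the whole screen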;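 also: yeast exposed to compound for one week at 30 degrees C before staining; 100% = mean of all compound wells on the same plate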); settings: S. cerevisiae aging, superoxide DHE fluorescence; at 10 µM; stronger effect = lower value
[9] = target: Beta-adrenergic receptor kinase 1 (Homo sapiens) (UniProt P25098); assay: GRK2 binders displacing RNA aptamer, biochemical, validation, human GRK2, bead flow cytometry (AID 488806;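 active = aptamer binding inhibition above 30%, about 3 SD of noise from non-fluorescent compounds; inactive = inhibition at or below 30%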); settings: bead-bound GRK2, FAM-aptamer displacement, at 10 µM, stronger effect = higher value
[10] = target: Beta-2 adrenergic receptor (Homo sapiens) (UniProt P07550); assay: beta2AR agonists driving receptor internalization, pilot screen, cell-based, FAP fluorogen, flow cytometry, validation set (AID 504459;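 active = percent response above 42, roughly 3 SD of non-fluorescent test compounds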;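 also: agonist-driven loss of surface beta2AR via internalization measured by FAP dye flow cytometry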); settings: Am2.2-beta2AR cells, FAP surface receptor flow cytometry; at 10 µM; stronger effect = higher value
[11] = target: AP-2 complex subunit beta (Homo sapiens) (UniProt P63010); assay: inhibitors of arrestin peptide binding to AP2, pilot screen, biochemical, validation set, GST-AP2 beads, flow cytometry (AID 504541;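 active = inhibition above 54%, about 3 SD of non-fluorescent compounds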;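 also: AP2 carries R879A mutation and is captured from E. coli lysate; bead-bound FITC arrestin peptide fluorescence measuring arrestin peptide binding to AP2; 0% = DMSO wells and 100% = excess unlabeled arrestin peptide control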); settings: FITC arrestin peptide, at 10 µM, stronger effect = higher value, AP2 beta2 appendage fragment, R879A mutant
[12] = yeast V-ATPase proton transport modulators, S. cerevisiae, pHLuorin, HTS validation (AID 504600; in the data active = response above about 15%;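 also: plate controls were DMSO for no effect and reference compound for full effect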); settings: S. cerevisiae pHLuorin cytosolic pH, at 10 µM, stronger effect = higher value
[13] = system: anti-desmoglein-3 scFv antibody binding to human DSG3; assay: inhibitors of anti-DSG3 scFv binding to DSG3, pilot screen, biochemical, validation compound set, bead-based, flow cytometry (AID 588368;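 active = binding below the plate cutoff, the plate median minus 3 SD, with a reading above zero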;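 also: signal is the median channel fluorescence of bead-bound GFP antibody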); settings: Protein G beads, DSG3-Fc, scFv-GFP binding, at 10 µM, stronger effect = lower value
[14] = inhibitors of fungal efflux pumps CDR1, CDR2, MDR1, pilot screen, validation compound set, multiplex, phenotypic (AID 588506;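 active = efflux inhibition above 0.42, the validation set average plus 4 SD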;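 also: Nile Red retained in cells so higher fluorescence means more efflux inhibition; 0 = negative control wells and 1 = enniatin B 25 µM full block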); settings: S. cerevisiae pump-expressing triplex, Nile Red efflux flow cytometry; at 10 µM; stronger effect = higher value; the pumps come from Candida albicans
[15] = target: ATP-binding cassette sub-family B member 6 (Homo sapiens) (UniProt Q9NP58); assay: ABCB6 transporter inhibitors, pilot screen, K562-ABCB6 cells, flow cytometry, validation set (AID 588550;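 active = inhibition above the screen-wide mean plus 3 SD, about 51%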;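 also: 0% = DMSO wells and 100% = benzethonium chloride 70 µM positive control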); settings: K562-ABCB6 porphyrin accumulation, 1 h, at 10 µM, stronger effect = higher value
[16] = promoters of myeloid differentiation in arrested cells, primary screen, cell-based, GFP/MAC1 double positive, flow cytometry, validation set (AID 588685); settings: ER-HoxA9 marrow cells, stronger effect = higher value, normalized: vehicle 0, fulvestrant 100;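 also: compound exposure lasts four days before antibody staining and flow analysis; 0% = DMSO wells and 100% = 5 µM fulvestrant positive control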

Sequence of ATP-binding cassette sub-family B member 6 (Homo sapiens) (Q9NP58 whole entry, looked up): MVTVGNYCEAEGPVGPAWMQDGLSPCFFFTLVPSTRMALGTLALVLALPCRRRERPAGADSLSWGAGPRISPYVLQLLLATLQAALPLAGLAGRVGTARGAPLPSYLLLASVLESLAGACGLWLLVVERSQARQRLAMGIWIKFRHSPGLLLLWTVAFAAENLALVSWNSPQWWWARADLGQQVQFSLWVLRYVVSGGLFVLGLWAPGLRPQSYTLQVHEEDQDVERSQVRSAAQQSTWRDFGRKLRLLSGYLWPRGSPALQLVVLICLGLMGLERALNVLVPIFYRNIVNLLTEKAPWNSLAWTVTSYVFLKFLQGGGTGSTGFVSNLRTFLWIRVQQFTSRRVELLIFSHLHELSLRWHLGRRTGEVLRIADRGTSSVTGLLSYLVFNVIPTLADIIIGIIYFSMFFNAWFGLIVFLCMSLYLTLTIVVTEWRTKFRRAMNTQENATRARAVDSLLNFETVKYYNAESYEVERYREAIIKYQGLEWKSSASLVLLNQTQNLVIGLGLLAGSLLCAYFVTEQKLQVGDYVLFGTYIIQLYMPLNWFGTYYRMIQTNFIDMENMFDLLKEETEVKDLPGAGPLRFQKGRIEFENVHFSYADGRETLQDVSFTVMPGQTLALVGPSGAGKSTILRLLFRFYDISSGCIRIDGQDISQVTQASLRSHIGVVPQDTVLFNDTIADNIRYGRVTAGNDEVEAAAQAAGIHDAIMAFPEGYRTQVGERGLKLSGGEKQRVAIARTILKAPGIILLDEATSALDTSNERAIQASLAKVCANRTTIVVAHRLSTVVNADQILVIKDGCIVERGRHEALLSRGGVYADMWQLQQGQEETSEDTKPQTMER
Sequence of Beta-2 adrenergic receptor (Homo sapiens) (P07550 whole entry, looked up): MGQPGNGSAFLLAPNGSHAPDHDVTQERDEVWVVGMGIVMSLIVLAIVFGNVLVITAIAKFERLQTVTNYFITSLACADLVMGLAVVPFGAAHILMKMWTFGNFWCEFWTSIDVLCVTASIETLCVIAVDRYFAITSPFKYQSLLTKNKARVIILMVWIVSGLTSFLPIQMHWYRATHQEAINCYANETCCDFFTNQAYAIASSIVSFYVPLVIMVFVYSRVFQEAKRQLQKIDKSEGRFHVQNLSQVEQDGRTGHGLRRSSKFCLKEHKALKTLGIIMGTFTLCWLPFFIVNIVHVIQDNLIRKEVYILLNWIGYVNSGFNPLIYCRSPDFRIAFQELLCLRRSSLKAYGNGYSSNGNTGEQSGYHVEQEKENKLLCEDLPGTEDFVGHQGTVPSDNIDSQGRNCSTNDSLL
Sequence of Integrin beta-1 (Homo sapiens) + Integrin alpha-4 (Homo sapiens) (P05556 whole entry, looked up): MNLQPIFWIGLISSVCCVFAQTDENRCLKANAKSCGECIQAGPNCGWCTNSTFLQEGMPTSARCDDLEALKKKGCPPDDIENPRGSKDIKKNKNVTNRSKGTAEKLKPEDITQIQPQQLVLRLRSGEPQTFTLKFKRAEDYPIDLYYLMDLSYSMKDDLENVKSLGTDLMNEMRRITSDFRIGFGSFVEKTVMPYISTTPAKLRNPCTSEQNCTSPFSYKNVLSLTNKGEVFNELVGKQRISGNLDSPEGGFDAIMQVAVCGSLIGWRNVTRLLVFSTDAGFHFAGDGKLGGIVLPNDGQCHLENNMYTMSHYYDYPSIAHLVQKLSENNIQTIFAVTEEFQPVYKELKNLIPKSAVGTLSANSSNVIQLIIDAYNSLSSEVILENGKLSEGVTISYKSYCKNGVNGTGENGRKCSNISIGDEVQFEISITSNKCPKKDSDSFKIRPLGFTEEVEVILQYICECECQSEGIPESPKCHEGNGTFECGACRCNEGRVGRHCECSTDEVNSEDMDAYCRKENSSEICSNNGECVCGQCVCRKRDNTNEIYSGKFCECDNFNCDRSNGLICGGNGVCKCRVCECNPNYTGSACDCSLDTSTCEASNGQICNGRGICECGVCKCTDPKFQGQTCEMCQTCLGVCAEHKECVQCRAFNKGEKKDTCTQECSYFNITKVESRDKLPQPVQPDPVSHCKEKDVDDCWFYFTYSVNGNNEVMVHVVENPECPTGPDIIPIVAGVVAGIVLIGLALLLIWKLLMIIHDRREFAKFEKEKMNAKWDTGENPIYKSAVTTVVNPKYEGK
Sequence of Integrin beta-1 (Homo sapiens) + Integrin alpha-4 (Homo sapiens) (P13612 whole entry, looked up): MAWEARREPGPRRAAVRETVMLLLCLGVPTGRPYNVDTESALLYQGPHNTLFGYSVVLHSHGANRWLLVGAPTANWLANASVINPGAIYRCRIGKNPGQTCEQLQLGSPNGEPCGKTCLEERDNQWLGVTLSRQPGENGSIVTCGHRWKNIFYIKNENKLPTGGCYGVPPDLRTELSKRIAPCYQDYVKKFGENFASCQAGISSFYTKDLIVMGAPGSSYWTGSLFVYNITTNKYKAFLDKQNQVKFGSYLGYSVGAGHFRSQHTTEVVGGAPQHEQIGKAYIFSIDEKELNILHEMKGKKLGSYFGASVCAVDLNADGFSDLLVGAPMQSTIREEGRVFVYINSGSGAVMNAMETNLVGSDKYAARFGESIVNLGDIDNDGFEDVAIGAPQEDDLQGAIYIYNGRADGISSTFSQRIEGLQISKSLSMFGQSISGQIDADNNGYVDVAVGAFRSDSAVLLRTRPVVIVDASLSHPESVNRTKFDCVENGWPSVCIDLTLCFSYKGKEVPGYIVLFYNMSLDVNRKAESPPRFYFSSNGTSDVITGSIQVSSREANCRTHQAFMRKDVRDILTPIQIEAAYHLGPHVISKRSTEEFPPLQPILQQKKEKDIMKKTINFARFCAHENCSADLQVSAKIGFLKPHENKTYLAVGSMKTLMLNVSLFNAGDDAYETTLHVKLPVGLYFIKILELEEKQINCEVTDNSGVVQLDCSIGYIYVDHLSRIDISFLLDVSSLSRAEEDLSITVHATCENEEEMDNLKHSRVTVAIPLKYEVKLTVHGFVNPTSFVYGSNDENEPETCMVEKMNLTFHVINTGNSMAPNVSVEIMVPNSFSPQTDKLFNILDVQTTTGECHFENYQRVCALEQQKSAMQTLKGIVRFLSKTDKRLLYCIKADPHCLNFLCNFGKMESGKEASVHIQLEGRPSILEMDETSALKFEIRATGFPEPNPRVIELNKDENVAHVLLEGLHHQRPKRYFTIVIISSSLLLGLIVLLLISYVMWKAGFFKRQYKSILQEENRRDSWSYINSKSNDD
Sequence of Beta-adrenergic receptor kinase 1 (Homo sapiens) (P25098 whole entry, looked up): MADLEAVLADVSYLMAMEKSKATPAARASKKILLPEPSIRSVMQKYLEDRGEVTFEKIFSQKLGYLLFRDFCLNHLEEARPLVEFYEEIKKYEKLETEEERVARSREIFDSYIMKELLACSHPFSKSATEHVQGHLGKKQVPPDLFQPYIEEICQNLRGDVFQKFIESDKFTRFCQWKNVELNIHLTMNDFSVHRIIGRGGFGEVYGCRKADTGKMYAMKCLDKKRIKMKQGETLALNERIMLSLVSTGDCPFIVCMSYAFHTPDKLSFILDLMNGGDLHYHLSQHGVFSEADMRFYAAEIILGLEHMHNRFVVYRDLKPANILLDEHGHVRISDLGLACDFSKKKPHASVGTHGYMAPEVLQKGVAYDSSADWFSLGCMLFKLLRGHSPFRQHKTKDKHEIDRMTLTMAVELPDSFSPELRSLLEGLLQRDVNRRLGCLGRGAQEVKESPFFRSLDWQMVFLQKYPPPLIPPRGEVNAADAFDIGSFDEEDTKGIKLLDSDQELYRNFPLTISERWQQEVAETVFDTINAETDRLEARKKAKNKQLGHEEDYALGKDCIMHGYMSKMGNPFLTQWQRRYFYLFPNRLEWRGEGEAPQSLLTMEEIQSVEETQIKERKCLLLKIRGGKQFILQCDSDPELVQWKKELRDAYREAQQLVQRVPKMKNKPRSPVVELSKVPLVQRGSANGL
Sequence of AP-2 complex subunit beta (Homo sapiens) (P63010 whole entry, looked up, the tested form may be a part, one chain of several): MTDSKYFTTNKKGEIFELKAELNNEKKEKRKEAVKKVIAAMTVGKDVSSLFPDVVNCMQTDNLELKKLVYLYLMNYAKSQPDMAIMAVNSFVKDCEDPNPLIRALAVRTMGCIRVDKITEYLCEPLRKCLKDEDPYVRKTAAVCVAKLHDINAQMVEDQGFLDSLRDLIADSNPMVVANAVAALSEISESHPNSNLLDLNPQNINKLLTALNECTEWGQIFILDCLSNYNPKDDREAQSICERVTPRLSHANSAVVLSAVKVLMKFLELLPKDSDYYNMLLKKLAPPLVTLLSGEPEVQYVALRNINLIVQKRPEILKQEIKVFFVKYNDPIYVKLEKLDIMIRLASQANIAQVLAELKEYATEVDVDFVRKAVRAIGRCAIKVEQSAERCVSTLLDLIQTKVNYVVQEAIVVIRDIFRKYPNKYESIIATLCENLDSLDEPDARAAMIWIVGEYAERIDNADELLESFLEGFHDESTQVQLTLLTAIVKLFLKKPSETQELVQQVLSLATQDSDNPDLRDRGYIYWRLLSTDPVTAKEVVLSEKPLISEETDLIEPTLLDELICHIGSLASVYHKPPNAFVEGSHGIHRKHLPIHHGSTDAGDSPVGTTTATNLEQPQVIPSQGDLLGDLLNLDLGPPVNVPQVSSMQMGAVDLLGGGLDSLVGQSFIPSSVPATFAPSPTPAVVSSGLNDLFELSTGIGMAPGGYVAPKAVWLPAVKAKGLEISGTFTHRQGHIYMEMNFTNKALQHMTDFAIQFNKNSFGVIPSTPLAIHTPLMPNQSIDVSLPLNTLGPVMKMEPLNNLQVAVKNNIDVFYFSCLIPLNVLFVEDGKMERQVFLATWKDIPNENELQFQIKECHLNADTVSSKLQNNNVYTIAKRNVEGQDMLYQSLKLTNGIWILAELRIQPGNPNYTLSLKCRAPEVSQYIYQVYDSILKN

CC(C)(S)[C@@H](N)C(=O)O
inactive: percent of DMSO control GFP [1] 97.8% | GFP response vs DMSO [2] 109% | percent response of DMSO control [3] 87.2% | GFP response vs DMSO [4] 101% | GFP response, % of DMSO [5] 98.9% | vesicle binding response [6] 177% | inhibition [7] 0.94% | superoxide response (% of plate) [8] 85% | aptamer binding inhibition [9] 6% | response [10] 1.94% | inhibition [11] -6.4% | response [12] 0.19% | binding (% of control) [13] 98.2% | efflux inhibition (fraction of control) [14] 0.08 | inhibition [15] 5% | differentiation response [16] 7.2%
62.5%: double positive events [6]

Cc1ccc(OCc2nc(-c3cccnc3)no2)cc1C
60.5%: double positive events [6]
inactive: percent of DMSO control GFP [1] 92% | GFP response vs DMSO [2] 124% | percent response of DMSO control [3] 99.2% | GFP response vs DMSO [4] 75.4% | GFP response, % of DMSO [5] 88% | vesicle binding response [6] 221% | inhibition [7] -7.12% | superoxide response (% of plate) [8] 101% | aptamer binding inhibition [9] 1% | response [10] -15.7% | inhibition [11] 1.06% | response [12] 3.35% | binding (% of control) [13] 98.3% | efflux inhibition (fraction of control) [14] 0.27 | inhibition [15] 9% | differentiation response [16] 2.46%

O=C1CC[C@@H](CN(Cc2ccccc2)Cc2cn[nH]c2-c2cc3ccccc3o2)N1
63.1%: double positive events [6]
inactive: percent of DMSO control GFP [1] 101% | GFP response vs DMSO [2] 108% | percent response of DMSO control [3] 99.6% | GFP response vs DMSO [4] 110% | GFP response, % of DMSO [5] 114% | vesicle binding response [6] 198% | inhibition [7] -4.52% | superoxide response (% of plate) [8] 93.3% | aptamer binding inhibition [9] 5% | response [10] 40.3% | inhibition [11] 2.07% | response [12] 3.87% | binding (% of control) [13] 101% | efflux inhibition (fraction of control) [14] 0.38 | inhibition [15] 1% | differentiation response [16] -7.94%

COc1ccc(/C=C(/C#N)c2cccnc2)cc1OC
active: vesicle binding response [6] 6.8%
54.1%: double positive events [6]
inactive: percent of DMSO control GFP [1] 101% | GFP response vs DMSO [2] 104% | percent response of DMSO control [3] 94.9% | GFP response vs DMSO [4] 99.4% | GFP response, % of DMSO [5] 99.1% | inhibition [7] -13.2% | superoxide response (% of plate) [8] 98.6% | aptamer binding inhibition [9] 3% | response [10] -1.52% | inhibition [11] 23.7% | response [12] 0.34% | binding (% of control) [13] 105% | efflux inhibition (fraction of control) [14] 0.42 | inhibition [15] 2% | differentiation response [16] 17.1%

CCNC(=S)N1CCN(CCN2C(=O)c3cccc4cccc(c34)C2=O)CC1
63.5%: double positive events [6]
inactive: percent of DMSO control GFP [1] 103% | GFP response vs DMSO [2] 97.7% | percent response of DMSO control [3] 106% | GFP response vs DMSO [4] 95.9% | GFP response, % of DMSO [5] 107% | vesicle binding response [6] 143% | inhibition [7] -26.6% | superoxide response (% of plate) [8] 96.9% | aptamer binding inhibition [9] 0% | response [10] -20.5% | inhibition [11] -15.4% | response [12] 1.54% | binding (% of control) [13] 104% | efflux inhibition (fraction of control) [14] -0.195 | inhibition [15] -13% | differentiation response [16] -8.96%

O=C(O)CCCCCN=C1CCc2ccccc2N1
63.5%: double positive events [6]
inactive: percent of DMSO control GFP [1] 93% | GFP response vs DMSO [2] 132% | percent response of DMSO control [3] 101% | GFP response vs DMSO [4] 80.9% | GFP response, % of DMSO [5] 90.5% | vesicle binding response [6] 163% | inhibition [7] 10.3% | superoxide response (% of plate) [8] 118% | aptamer binding inhibition [9] 2% | response [10] -6.38% | inhibition [11] 4% | response [12] -0.07% | binding (% of control) [13] 98.7% | efflux inhibition (fraction of control) [14] 0.3 | inhibition [15] 9% | differentiation response [16] 0%

Cc1nc(C2CC(=O)OC23CCCCC3)cs1 (stereo not drawn)
inactive: percent of DMSO control GFP [1] 94.4% | GFP response vs DMSO [2] 106% | percent response of DMSO control [3] 94.8% | GFP response vs DMSO [4] 116% | GFP response, % of DMSO [5] 94% | vesicle binding response [6] 136% | inhibition [7] -0.43% | superoxide response (% of plate) [8] 104% | aptamer binding inhibition [9] 9% | response [10] -0.69% | inhibition [11] -1.27% | response [12] 1.08% | binding (% of control) [13] 98.7% | efflux inhibition (fraction of control) [14] -0.24 | inhibition [15] 7% | differentiation response [16] -20%
61.4%: double positive events [6]

COCC(C)NC(=O)c1ccc(CN2CCc3ccccc3C2)cc1 (stereo not drawn)
inactive: percent of DMSO control GFP [1] 97.3% | GFP response vs DMSO [2] 108% | percent response of DMSO control [3] 103% | GFP response vs DMSO [4] 120% | GFP response, % of DMSO [5] 92.6% | vesicle binding response [6] 257% | inhibition [7] -12.7% | superoxide response (% of plate) [8] 103% | aptamer binding inhibition [9] -9% | response [10] -5.78% | inhibition [11] 53.4% | response [12] -6.18% | binding (% of control) [13] 195% | efflux inhibition (fraction of control) [14] -0.1 | inhibition [15] 2% | differentiation response [16] 16.8%
60.9%: double positive events [6]

Cc1ccc(C2=NOC(=O)/C2=C\C=C\c2ccccc2)cc1
69.9%: double positive events [6]
inactive: percent of DMSO control GFP [1] 107% | GFP response vs DMSO [2] 101% | percent response of DMSO control [3] 108% | GFP response vs DMSO [4] 139% | GFP response, % of DMSO [5] 73.5% | vesicle binding response [6] 167% | inhibition [7] 33.8% | superoxide response (% of plate) [8] 113% | aptamer binding inhibition [9] -4% | response [10] 34% | inhibition [11] 13% | response [12] -2.56% | binding (% of control) [13] 105% | efflux inhibition (fraction of control) [14] -0.17 | inhibition [15] -16% | differentiation response [16] -4.57%
